PubChem BioAssay
For some of these results: Entries with a potency or affinity are not part of this list. Active and inactive are the calls of the source. Unless noted, how the calls were made is not given here.

What was measured:
[1] = antimalarial activity against Dd2 strain (AID 2302;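 active means growth inhibition above 50% at the single 2 µM test dose, taken to imply half-maximal potency below 2 µM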;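 further: 0% = DMSO untreated growth and 100% = chloroquine plus artemisinin killed control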); settings: P. falciparum Dd2 in RBCs, LDH growth readout, 72 h; at 2 µM; hits give high values
[2] = HepG2 cytotoxicity, primary screen, cytotoxicity control for P. falciparum antimalarial project, cell-based, ATP luminescence (AID 2303;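 active means inhibition above 50%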;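 further: 0% = DMSO wells and 100% = digitonin-killed cells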); settings: HepG2 viability, 24-48 h, at 10 µM, hits give high values
[3] = target: L-lactate dehydrogenase (Plasmodium falciparum (isolate CDC / Honduras)) (UniProt Q27743); experiment: PfLDH activity inhibition – cell lysate, 3D7 strain, counter-screen for P. falciparum growth inhibition project (AID 2304);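 further: 0% = vehicle and 100% = reference inhibitor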; settings: P. falciparum 3D7 crude extract, LDH APAD/NBT absorbance; at 2 µM; hits give high values
[4] = inhibition of 3D7 malaria parasite growth – strain 3D7 (AID 2306);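 further: 0% = DMSO wells and 100% = chloroquine plus artemisinin control wells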; settings: P. falciparum 3D7 erythrocytic growth, LDH absorbance, 72 h; at 2 µM; hits give high values
[5] = target: Calcium-dependent protein kinase 1 (Plasmodium falciparum (isolate 3D7)) (UniProt P62344); experiment: PfCDPK1 kinase inhibitors, biochemical, TCAMS library (AID 1159585; cut-off not given, nearly all actives have IC50 up to about 0.98 µM;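 further: inhibitors leave more ATP so luminescence rises with inhibition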); settings: recombinant PfCDPK1, Kinase-Glo ATP depletion luminescence
[6] = target: Plasmodium falciparum protein kinase 6 (PK6, PF3D7_1337100) (UniProt Q8IDW1); experiment: PfPK6 kinase inhibitors, biochemical, TCAMS library (AID 1159586); settings: recombinant PfPK6, Kinase-Glo ATP depletion luminescence
[7] = target: Protein kinase 7 (PK7), Plasmodium falciparum 3D7 (PF3D7_0213400) (UniProt Q7YTF7); experiment: inhibition of Plasmodium PK7 catalytic activity – biochemical, TCAMS antimalarial set, Kinase-Glo luminescence (AID 1159587); settings: recombinant PfPK7, Kinase-Glo ATP depletion luminescence
[8] = target: Calcium-dependent protein kinase 4 (Plasmodium falciparum (isolate 3D7)) (UniProt Q8IBS5); experiment: PfCDPK4 kinase inhibitors, biochemical, TCAMS library (AID 1159588; cut-off not given, nearly all actives have IC50 up to about 0.91 µM); settings: recombinant PfCDPK4, Kinase-Glo ATP depletion luminescence
Chain of Calcium-dependent protein kinase 4 (Plasmodium falciparum (isolate 3D7)) (Q8IBS5 whole entry, looked up): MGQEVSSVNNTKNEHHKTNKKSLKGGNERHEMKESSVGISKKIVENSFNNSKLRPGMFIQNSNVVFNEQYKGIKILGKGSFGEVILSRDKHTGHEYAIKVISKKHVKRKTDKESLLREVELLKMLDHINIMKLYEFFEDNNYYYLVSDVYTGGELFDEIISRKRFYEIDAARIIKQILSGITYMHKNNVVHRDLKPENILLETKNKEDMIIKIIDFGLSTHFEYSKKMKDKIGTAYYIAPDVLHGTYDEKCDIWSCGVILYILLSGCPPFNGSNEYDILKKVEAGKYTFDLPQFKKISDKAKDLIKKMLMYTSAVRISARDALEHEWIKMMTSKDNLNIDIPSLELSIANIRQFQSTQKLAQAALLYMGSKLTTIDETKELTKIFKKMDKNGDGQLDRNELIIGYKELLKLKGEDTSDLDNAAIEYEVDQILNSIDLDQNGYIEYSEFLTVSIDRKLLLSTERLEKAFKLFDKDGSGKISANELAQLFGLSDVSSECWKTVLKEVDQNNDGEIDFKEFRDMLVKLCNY

Chain of Plasmodium falciparum protein kinase 6 (PK6, PF3D7_1337100) (Q8IDW1 1-305): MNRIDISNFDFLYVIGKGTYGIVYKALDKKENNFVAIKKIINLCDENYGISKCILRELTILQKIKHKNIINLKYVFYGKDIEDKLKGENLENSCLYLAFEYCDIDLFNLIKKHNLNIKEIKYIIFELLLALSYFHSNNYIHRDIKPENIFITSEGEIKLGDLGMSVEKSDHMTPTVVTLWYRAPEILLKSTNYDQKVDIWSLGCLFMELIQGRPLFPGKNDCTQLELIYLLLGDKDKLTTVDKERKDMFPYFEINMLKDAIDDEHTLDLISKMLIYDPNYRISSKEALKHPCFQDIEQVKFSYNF
Chain of Protein kinase 7 (PK7), Plasmodium falciparum 3D7 (PF3D7_0213400) (Q7YTF7 1-343): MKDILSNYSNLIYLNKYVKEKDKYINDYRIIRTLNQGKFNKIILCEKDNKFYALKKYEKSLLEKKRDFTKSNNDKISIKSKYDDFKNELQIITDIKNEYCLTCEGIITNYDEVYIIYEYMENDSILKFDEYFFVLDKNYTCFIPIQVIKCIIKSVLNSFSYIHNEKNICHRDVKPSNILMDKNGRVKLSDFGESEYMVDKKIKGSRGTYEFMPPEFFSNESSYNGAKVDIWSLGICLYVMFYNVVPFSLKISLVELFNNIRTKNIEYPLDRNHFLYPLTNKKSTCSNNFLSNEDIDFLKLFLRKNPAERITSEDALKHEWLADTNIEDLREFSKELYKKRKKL
Chain of Calcium-dependent protein kinase 1 (Plasmodium falciparum (isolate 3D7)) (P62344 whole entry, looked up): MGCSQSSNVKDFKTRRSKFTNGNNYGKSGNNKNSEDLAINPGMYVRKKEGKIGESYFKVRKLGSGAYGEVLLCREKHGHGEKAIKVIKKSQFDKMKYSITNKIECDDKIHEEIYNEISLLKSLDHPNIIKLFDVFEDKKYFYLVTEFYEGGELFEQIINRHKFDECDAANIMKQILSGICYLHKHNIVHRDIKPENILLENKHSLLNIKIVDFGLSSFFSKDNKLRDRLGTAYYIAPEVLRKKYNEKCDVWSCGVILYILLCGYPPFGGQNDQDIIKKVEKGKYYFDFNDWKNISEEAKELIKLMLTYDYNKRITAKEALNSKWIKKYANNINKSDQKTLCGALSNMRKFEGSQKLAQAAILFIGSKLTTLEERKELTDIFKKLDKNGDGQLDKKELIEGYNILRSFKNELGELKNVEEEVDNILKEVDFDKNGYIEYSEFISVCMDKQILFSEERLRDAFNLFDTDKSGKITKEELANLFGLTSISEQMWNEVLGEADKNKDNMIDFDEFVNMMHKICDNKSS
Chain of L-lactate dehydrogenase (Plasmodium falciparum (isolate CDC / Honduras)) (Q27743 whole entry, looked up): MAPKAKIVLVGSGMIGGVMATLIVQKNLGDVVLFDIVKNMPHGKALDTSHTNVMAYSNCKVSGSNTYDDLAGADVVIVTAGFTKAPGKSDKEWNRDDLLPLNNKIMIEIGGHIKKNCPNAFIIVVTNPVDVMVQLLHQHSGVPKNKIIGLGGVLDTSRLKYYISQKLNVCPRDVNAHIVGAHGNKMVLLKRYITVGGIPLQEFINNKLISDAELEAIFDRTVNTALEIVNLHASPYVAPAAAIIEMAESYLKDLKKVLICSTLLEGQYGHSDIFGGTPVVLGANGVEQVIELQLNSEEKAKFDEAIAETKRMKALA

Cc1cccc2[nH]c(-c3cccc(-c4ccc(NC(=O)Cc5ccccn5)cc4)c3)nc12
inactive: inhibition [2] 25% | inhibition [3] 3% | outcome [5] | outcome [6] | outcome [7] | outcome [8]
active: growth inhibition [1] 57% | growth inhibition [4] 94%

COc1ccc(-c2cc(C(=O)N[C@@H](Cc3ccccc3)C(=O)NCCN3CCCCC3)ccc2O)cc1
inactive: growth inhibition [1] -3% | inhibition [2] -3% | inhibition [3] 1% | outcome [5] | outcome [6] | outcome [7] | outcome [8]
active: growth inhibition [4] 96%

CCN(CC)c1ccc2nc(N)nc(N)c2c1Cl
active: inhibition [2] 62% | growth inhibition [4] 92%
inactive: growth inhibition [1] 1% | inhibition [3] -5% | outcome [5] | outcome [6] | outcome [7] | outcome [8]

CCN1CCCC(CNC(=O)/C(=C/C=C/c2cc3cc(Cl)c(Cl)cc3[nH]2)OC)C1 (stereo not drawn)
active: growth inhibition [1] 89% | growth inhibition [4] 93%
inactive: inhibition [2] 33% | inhibition [3] -1% | outcome [5] | outcome [6] | outcome [7] | outcome [8]

CC(C)OC(=O)c1ccc(NC(=O)N[C@@H](Cc2ccc(O)cc2)C(=O)NC2C[C@H]3CC[C@@H](C2)N3Cc2ccccc2)cc1 (stereo partly drawn)
inactive: growth inhibition [1] 19% | inhibition [2] 0% | inhibition [3] -5% | outcome [5] | outcome [6] | outcome [7] | outcome [8]
active: growth inhibition [4] 92%

N#Cc1ccc(N2CCN(Cc3ccc(-c4ccc(-c5nc6ccc(F)cc6[nH]5)s4)cc3)CC2)nc1
active: growth inhibition [1] 78% | growth inhibition [4] 100%
inactive: inhibition [2] 12% | inhibition [3] 3% | outcome [5] | outcome [6] | outcome [7] | outcome [8]

O=C(NCCN1CCOCC1)c1ccc(N2CCC(Oc3ccc4ccccc4c3)CC2)nc1
active: growth inhibition [4] 92%
inactive: growth inhibition [1] 30% | inhibition [2] 1% | inhibition [3] -3% | outcome [5] | outcome [6] | outcome [7] | outcome [8]

CC(C)(C)CC(C)(C)c1ccc(O)c(C(=O)Nc2cccc([N+](=O)[O-])c2)c1
inactive: inhibition [2] 49% | inhibition [3] -8% | outcome [5] | outcome [6] | outcome [7] | outcome [8]
active: growth inhibition [1] 97% | growth inhibition [4] 95%

C=CCn1c(=N)c(C(=O)NC2CCCCC2)cc2c(=O)n3cccc(C)c3nc21
active: growth inhibition [1] 58% | growth inhibition [4] 92%
inactive: inhibition [2] 0% | inhibition [3] 4% | outcome [5] | outcome [6] | outcome [7] | outcome [8]

CC(Nc1ccnc2cc(Cl)ccc12)c1ccc(S(N)(=O)=O)cc1 (stereo not drawn)
inactive: growth inhibition [1] 21% | inhibition [2] 5% | inhibition [3] 3% | outcome [5] | outcome [6] | outcome [7] | outcome [8]
active: growth inhibition [4] 96%

COc1cc2nc(NCCCN3CCCCC3)nc(NCc3ccccc3)c2cc1OC
active: growth inhibition [4] 102%
inactive: growth inhibition [1] 3% | inhibition [2] 12% | inhibition [3] 1% | outcome [5] | outcome [6] | outcome [7] | outcome [8]

NC(=O)c1cccc(C(=O)Nc2cccc(-c3ccc(-c4nc5ccccc5[nH]4)s3)c2)c1
inactive: inhibition [2] 37% | inhibition [3] 1% | outcome [5] | outcome [6] | outcome [7] | outcome [8]
active: growth inhibition [1] 69% | growth inhibition [4] 95%

COc1ccc2nccc([C@@H](O)CN3CCC(NC(=O)C(c4cc5ccccc5o4)N4CCN(Cc5ccccc5)CC4)CC3)c2c1 (stereo partly drawn)
active: growth inhibition [1] 75% | growth inhibition [4] 91%
inactive: inhibition [2] 30% | inhibition [3] -5% | outcome [5] | outcome [6] | outcome [7] | outcome [8]

CCCC(CNCc1cccc(I)c1)CNc1cc(=O)c2ccccc2[nH]1 (stereo not drawn)
active: growth inhibition [1] 96% | growth inhibition [4] 100%
inactive: inhibition [2] -3% | inhibition [3] 7% | outcome [5] | outcome [6] | outcome [7] | outcome [8]

N#Cc1ccc(-c2ccc(OCC(O)CN3CCCN(Cc4cccc(O)c4Cl)CC3)cc2)cc1 (stereo not drawn)
inactive: inhibition [2] 3% | inhibition [3] -6% | outcome [5] | outcome [6] | outcome [7] | outcome [8]
active: growth inhibition [1] 66% | growth inhibition [4] 98%

Cc1ccc(Cc2c(N)nc3nc(N)nc(N)c3c2C)cc1
active: inhibition [2] 59% | growth inhibition [4] 95%
inactive: growth inhibition [1] 8% | inhibition [3] 4% | outcome [5] | outcome [6] | outcome [7] | outcome [8]

CN1CCCN(Cc2cccc(-c3ccc(NC(=O)c4cccc(Cl)c4)cc3)c2)CC1
active: growth inhibition [4] 90%
inactive: growth inhibition [1] 10% | inhibition [2] 34% | inhibition [3] -3% | outcome [5] | outcome [6] | outcome [7] | outcome [8]

Cc1cc(SC(C)(C)C)cc2c(Cl)c(C(N)=O)cnc12
inactive: inhibition [3] 0% | outcome [5] | outcome [6] | outcome [7] | outcome [8]
active: growth inhibition [1] 98% | inhibition [2] 83% | growth inhibition [4] 98%

COc1ccc(OC)c2c1CCN(C)C2Cc1cccc2ccccc12 (stereo not drawn)
active: growth inhibition [1] 79% | growth inhibition [4] 91%
inactive: inhibition [2] 13% | inhibition [3] 7% | outcome [5] | outcome [6] | outcome [7] | outcome [8]

N#Cc1ccc(NC(=O)Nc2ccc(OC(F)(F)F)cc2)cc1
inactive: inhibition [2] 43% | inhibition [3] 0% | outcome [5] | outcome [6] | outcome [7] | outcome [8]
active: growth inhibition [1] 91% | growth inhibition [4] 98%

COc1ccc(CN2CCCN(Cc3cccc(C(=O)Nc4ccc(C(C)(C)C)cc4)c3)CC2)cc1
inactive: growth inhibition [1] 3% | inhibition [2] 46% | inhibition [3] 2% | outcome [5] | outcome [6] | outcome [7] | outcome [8]
active: growth inhibition [4] 98%

Cc1cccc2[nH]c(-c3ccc(-c4cccc(CNCCN5CCNCC5)c4)cc3)nc12
active: growth inhibition [4] 85%
inactive: growth inhibition [1] 2% | inhibition [2] 9% | inhibition [3] 1% | outcome [5] | outcome [6] | outcome [7] | outcome [8]

COc1ccc2nccc([C@@H](O)CN3CCC(NC(=O)c4ccc(OC)c(N)c4)CC3)c2c1
active: growth inhibition [4] 93%
inactive: growth inhibition [1] 0% | inhibition [2] 9% | inhibition [3] -3% | outcome [5] | outcome [6] | outcome [7] | outcome [8]

COc1ccc2ncc(OC)c(CCN3CC[C@@H](NCc4ccc5c(n4)NC(=O)CS5)[C@H](O)C3)c2n1
inactive: inhibition [2] 21% | inhibition [3] 4% | outcome [5] | outcome [6] | outcome [7] | outcome [8]
active: growth inhibition [1] 99% | growth inhibition [4] 94%

Cc1ccc(NC(=O)c2cnc(N3CCN(c4ccncc4)CC3)c(Cl)c2)cc1
inactive: growth inhibition [1] 24% | inhibition [2] 25% | inhibition [3] 4% | outcome [5] | outcome [6] | outcome [7] | outcome [8]
active: growth inhibition [4] 94%

COCCNCc1cccc(C#Cc2cc3ncnc(Nc4ccc(OCc5cccc(F)c5)c(Cl)c4)c3s2)n1
inactive: inhibition [2] 35% | inhibition [3] -4% | outcome [5] | outcome [6] | outcome [7] | outcome [8]
active: growth inhibition [1] 52% | growth inhibition [4] 99%

COc1ccc(Nc2nc(NN=Cc3ccc(-c4ccc([N+](=O)[O-])cc4)o3)nc(Nc3ccccc3)n2)cc1
active: growth inhibition [4] 100%
inactive: growth inhibition [1] 17% | inhibition [2] -8% | inhibition [3] 5% | outcome [5] | outcome [6] | outcome [7] | outcome [8]

CN1CCN(Cc2cccc(-c3ccc4c(Nc5ccc(Oc6cccnc6)cc5)ccnc4c3)c2)CC1
active: growth inhibition [1] 100% | growth inhibition [4] 100%
inactive: inhibition [2] 15% | inhibition [3] 0% | outcome [5] | outcome [6] | outcome [7] | outcome [8]

CCCCCc1cc(OCCN(C)C)cc2c1C(=O)CC(C)(C)O2
active: growth inhibition [4] 98%
inactive: growth inhibition [1] -2% | inhibition [2] 5% | inhibition [3] 6% | outcome [5] | outcome [6] | outcome [7] | outcome [8]

Cc1cc(O)c2c3c1C(=O)C=C1C3c3c(c(O)cc(O)c3C(=O)C1(C)C)C2=O (stereo not drawn)
inactive: growth inhibition [1] 46% | inhibition [2] 45% | inhibition [3] -3% | outcome [5] | outcome [6] | outcome [7] | outcome [8]
active: growth inhibition [4] 98%

N#Cc1cccc(CN(Cc2ccc(Cl)c(Cl)c2)S(=O)(=O)c2cccc([N+](=O)[O-])c2)c1
active: growth inhibition [1] 73% | growth inhibition [4] 100%
inactive: inhibition [2] 3% | inhibition [3] -8% | outcome [5] | outcome [6] | outcome [7] | outcome [8]

CCN1CCC(N(CCCCCCCCc2ccc(C(F)(F)F)cc2)C(=O)Cn2c(CCc3cccc(F)c3F)cc(=O)c3ccccc32)CC1
inactive: inhibition [3] 2% | outcome [5] | outcome [6] | outcome [7] | outcome [8]
active: growth inhibition [1] 65% | inhibition [2] 89% | growth inhibition [4] 88%

Oc1ccc(CCNc2nc(NCCCOc3cc(CN4CCCCC4)ccc3F)nc(N3CCNCC3)n2)cc1
inactive: growth inhibition [1] -3% | inhibition [2] 30% | inhibition [3] -1% | outcome [5] | outcome [6] | outcome [7] | outcome [8]
active: growth inhibition [4] 101%

CNCCNCc1cccc(-c2ccc(-c3nc4c(C)cccc4[nH]3)cc2)c1
inactive: growth inhibition [1] 21% | inhibition [2] 17% | inhibition [3] -1% | outcome [5] | outcome [6] | outcome [7] | outcome [8]
active: growth inhibition [4] 98%

COc1cc2nccc(Nc3ccc(NC(=O)c4ccc(C)cc4)c(O)c3)c2cc1OC
active: growth inhibition [1] 77% | inhibition [2] 96% | growth inhibition [4] 101%
inactive: inhibition [3] 1% | outcome [5] | outcome [6] | outcome [7] | outcome [8]

COc1cc(CCNc2nc(NCc3cccc4ccccc34)nc(N3CCC(N)CC3)n2)ccc1O
active: growth inhibition [1] 59% | growth inhibition [4] 100%
inactive: inhibition [2] 16% | inhibition [3] 5% | outcome [5] | outcome [6] | outcome [7] | outcome [8]

O=C(NC1CCN(c2ccnc3cc(Cl)ccc23)C1)c1ccc(C(F)(F)F)cc1 (stereo not drawn)
active: growth inhibition [1] 57% | growth inhibition [4] 101%
inactive: inhibition [2] 37% | inhibition [3] 4% | outcome [5] | outcome [6] | outcome [7] | outcome [8]

CN(C)c1ccc(C(c2ccc(N(C)C)cc2)c2cc([N+](=O)[O-])ccc2Cl)cc1
inactive: inhibition [2] 0% | inhibition [3] 7% | outcome [5] | outcome [6] | outcome [7] | outcome [8]
active: growth inhibition [1] 67% | growth inhibition [4] 96%

Cc1cc(N[C@@H](Cc2ccccc2)C(=O)NCCCOC(C)C)nc(NCC2CCCCC2)n1
active: growth inhibition [4] 94%
inactive: growth inhibition [1] 25% | inhibition [2] 17% | inhibition [3] -4% | outcome [5] | outcome [6] | outcome [7] | outcome [8]

Cc1ccc2c(OCCN3CCC(Cc4cc5c(cc4F)OCC(=O)N5)CC3)cc(F)cc2n1
active: growth inhibition [1] 71% | growth inhibition [4] 100%
inactive: inhibition [2] 27% | inhibition [3] 3% | outcome [5] | outcome [6] | outcome [7] | outcome [8]

COc1c(C2CCN(CCN3CCC(CNC(=O)c4ccc(-c5ccc(C#N)cc5)cc4)CC3)CC2)ccc2c1CCCC2
inactive: inhibition [3] 0% | outcome [5] | outcome [6] | outcome [7] | outcome [8]
active: growth inhibition [1] 100% | inhibition [2] 96% | growth inhibition [4] 100%
